Experimental data taken from PubChem BioAssay AID1347426 (Functional Genomics Laboratory (NCATS/FGL), 2020).
In all, about 31,000 sequences went through this assay and about 1,400 (4.5%) were called active. This is one part of a sample in which actives are shown more often than they occur.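 How the source made its calls: active means median seed-adjusted z-score above 1 or below -1; inactive means the rest.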

Assay: Novel Modifiers of Survival Motor Neuron (SMN) Protein: Gene Identification via Genome-wide siRNA Screen;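 further: luminescence tracks full-length SMN protein made from the SMN2 reporter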
Conditions: HEK293T SMN2-luciferase reporter, siRNA knockdown, 72 h; actives lie on both sides
Procedure, shortened: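 Each of three siRNAs per gene is reverse-transfected (1 pmol) into reporter HEK293T cells whose luciferase output tracks SMN protein level. After 72 h culture, ONE-Glo luminescence is control-normalized, log10-transformed and MAD-standardized; Common Seed Analysis deprioritizes seed-driven hits.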
With GCCUGAAUGCAGCCCAGUUTT against SP2 the median seed-adjusted z-score was -0.617 (inactive).
With CUACCCAACCUGUAGCUAATT against UBE2J1 the median seed-adjusted z-score was -1.2 (active).
With CAACGGAAGUGCUACUACUTT against FCER2 the median seed-adjusted z-score was -1.75 (active).
In the case of GGUUUUAACUGGAACUGGATT against HIF1AN, the median seed-adjusted z-score is reported as -0.0315 (inactive).
With CAUACUCAUUCUUGCAAUATT against PHOSPHO2 the median seed-adjusted z-score was -0.247 (inactive).
For CAACCUUUCUUGUUAGUAATT against DHRS7, the median seed-adjusted z-score was 0.255 (inactive).
In the case of GAACUAGGAGAUACAAUAUTT against ELOVL6, the median seed-adjusted z-score is reported as 0.742 (inactive).
For GCUUUUGCAUGGAUGUGCATT against ELTD1, the median seed-adjusted z-score was 0.387 (inactive).
In the case of GGACGAGAGAUGUACAUUATT against CNGA1, the median seed-adjusted z-score is reported as -1.08 (active).
In the case of CAUUGGAAUUCUUUCAAUATT against APTX, the median seed-adjusted z-score is reported as -0.131 (inactive).
With CCUCAACAGUGUCUACAUUTT against LYL1 the median seed-adjusted z-score was -0.118 (inactive).
For GUCAGAUACAUGAACCAGATT against JMJD1A, the median seed-adjusted z-score was 0.466 (inactive).
For CCAAGAUGCGAUCCUCCAATT against HOXA4, the median seed-adjusted z-score was 0.194 (inactive).
In the case of GGUUCUGCUUUAUUACCUUTT against HNRNPD, the median seed-adjusted z-score is reported as 0.504 (inactive).
With GAGCUGACCUUGAACGAGATT against CHGB the median seed-adjusted z-score was -1.29 (active).
With CCUCAGAUCUACCCACAGATT against CSF2RB the median seed-adjusted z-score was -0.454 (inactive).
For GCAAGACCUGGUCAGUAUATT against NOX4, the median seed-adjusted z-score was -0.246 (inactive).
For CAGAUUACGUGGAACAGGATT against EFTUD2, the median seed-adjusted z-score was -1.25 (active).
For GCUGUAACCUCUUCAUCUATT against BRUNOL6, the median seed-adjusted z-score was -0.542 (inactive).
With CCCUAUCAGUCCAAUGGAATT against PRDM4 the median seed-adjusted z-score was 0.0804 (inactive).
In the case of CAUGCAGCCUUAAGCCUCATT against ILKAP, the median seed-adjusted z-score is reported as 0 (inactive).
In the case of GGAACCUACCUGACUAAGATT against ARL9, the median seed-adjusted z-score is reported as 0.98 (inactive).
With GCUUAUUUAUGUAUCAAUATT against ADRB1 the median seed-adjusted z-score was 1.06 (active).
In the case of AAGCUAUUGUGAUCUCUGATT against ZBTB3, the median seed-adjusted z-score is reported as -0.0419 (inactive).
With CCAAGGUACUAACAUGGGATT against AP3M1 the median seed-adjusted z-score was 0 (inactive).
With GAAUAUGAGUACCUAGAUUTT against SELPLG the median seed-adjusted z-score was 0.0378 (inactive).
For CACCCACCGCCACAAUAAATT against BSG, the median seed-adjusted z-score was 0.211 (inactive).
For CGGGCUCCGUAGUCACAUUTT against NAALADL1, the median seed-adjusted z-score was -0.0444 (inactive).
With GAGACAAGCUUCAACCACATT against SERPINA5 the median seed-adjusted z-score was -1.01 (active).
In the case of GGGUGUAAUUCAUAAGGGUTT against PSMD1, the median seed-adjusted z-score is reported as -1.61 (active).
For GUGUCUCUGCUCUAAGUAATT against B4GALT1, the median seed-adjusted z-score was 0 (inactive).
In the case of GCUGAUGCAUUGCUCAUUATT against CCT6A, the median seed-adjusted z-score is reported as -0.286 (inactive).
With GGAAAAGGAACGGAAUAAATT against MLN the median seed-adjusted z-score was -0.422 (inactive).
For CGGCAAUUGUUGACGUGAATT against TXNDC11, the median seed-adjusted z-score was 0.642 (inactive).
For GGGCUGUUGUAAUAGUGGATT against SFPQ, the median seed-adjusted z-score was -1.15 (active).
For ACAGUUCUCUAUGACCUCATT against PLA2G4E, the median seed-adjusted z-score was 0.266 (inactive).
With GAGUCUGUUUUACGACAAATT against TMPRSS11D the median seed-adjusted z-score was -0.0643 (inactive).
In the case of GAAACCAUCCAAUCCAAGATT against TXNDC2, the median seed-adjusted z-score is reported as -1.29 (active).
With AGCUCACAAGGAUCCCAAUTT against THPO the median seed-adjusted z-score was -0.0366 (inactive).
With CAGUGUAUCUUCAUAAGAUTT against TAF1L the median seed-adjusted z-score was 0.289 (inactive).
In the case of GCUUCUACCCGGACGAAGATT against MYCN, the median seed-adjusted z-score is reported as 0.00242 (inactive).
For GCAGCGAGUCAGUAACUUUTT against SUPT4H1, the median seed-adjusted z-score was -1.01 (active).
With CUUUUGACGUGAACGAUGATT against ORM1 the median seed-adjusted z-score was 0.206 (inactive).
For UCUCAGAUCUCUUCCCAGATT against ROBO4, the median seed-adjusted z-score was -0.431 (inactive).
For GCAUCAACGCGGGAUUCCATT against TFAP4, the median seed-adjusted z-score was -0.0515 (inactive).
In the case of CCGUCAUGGUUGAUGGAGATT against SEMA4D, the median seed-adjusted z-score is reported as 0.309 (inactive).
For GGAACUCAUUAUACAAUGATT against CLCN3, the median seed-adjusted z-score was -0.0801 (inactive).
In the case of CGAUAAACUCAGACCAGAATT against IDE, the median seed-adjusted z-score is reported as -0.081 (inactive).
In the case of GAAAGAGCCUGUUACCUAUTT against ACTR1A, the median seed-adjusted z-score is reported as 1.28 (active).
In the case of AGAGGUCCUUCAAAACAGATT against ENTPD6, the median seed-adjusted z-score is reported as 0.438 (inactive).
With GGACUACAAAGGUUCUCGATT against CDH18 the median seed-adjusted z-score was 0.21 (inactive).
In the case of GGUCACCACCAAAUACGUUTT against B4GALNT2, the median seed-adjusted z-score is reported as -0.174 (inactive).
In the case of GGAUCGAGUUUGAUAACGATT against ITGA6, the median seed-adjusted z-score is reported as -0.224 (inactive).
With GUACUUACCUUGUGAGGCATT against VAV3 the median seed-adjusted z-score was 0 (inactive).
For GGACCGAAGUCAAUGGUUUTT against SMC2, the median seed-adjusted z-score was -0.052 (inactive).
In the case of GGCUGAAUUAUGACCGGAATT against PPFIA4, the median seed-adjusted z-score is reported as 0.0399 (inactive).
For UGACCAUCGUCUACAAGAATT against COPZ2, the median seed-adjusted z-score was -1.23 (active).
For UGUGGAUCUGCUUACCAAATT against ZFAND2B, the median seed-adjusted z-score was 0 (inactive).
With AGACUAAACUACUCUCGAATT against WDR46 the median seed-adjusted z-score was -0.136 (inactive).
With CAAGCGAAUUAACUAUCUATT against GJB3 the median seed-adjusted z-score was -0.198 (inactive).
For GCCUCCUUCUUUGACCGGATT against NACC1, the median seed-adjusted z-score was 1.59 (active).
In the case of GCCCUGCGGUACAAUGUCATT against APOBEC2, the median seed-adjusted z-score is reported as 0.232 (inactive).
For GGAGUUCGUUCAGAGACCATT against MOCS2, the median seed-adjusted z-score was 0.0327 (inactive).
With GAAAUGUACCCUCCAGAAATT against CCNB1 the median seed-adjusted z-score was 0.163 (inactive).
For GCACAGGCAUCAUCGGGAATT against SGSH, the median seed-adjusted z-score was 0.383 (inactive).
With GAGCUUCACUCAAAAAUCATT against ZNF160 the median seed-adjusted z-score was -0.454 (inactive).
With GGAUGAGUACAGAUUUACATT against CLPX the median seed-adjusted z-score was -0.0436 (inactive).
In the case of ACCAUAGCCUCUCACCCUATT against RASA4, the median seed-adjusted z-score is reported as -1.11 (active).
In the case of GACUCCCAUUUGAGACUUUTT against ZMAT1, the median seed-adjusted z-score is reported as -0.123 (inactive).
With GGCUCGUAUUUUCUGGUUUTT against ACHE the median seed-adjusted z-score was 0 (inactive).
For CAAGGAGUUUUACCCAGUATT against CYP4Z1, the median seed-adjusted z-score was -0.139 (inactive).
For CUAUCUCACCAAGAUCUAUTT against PODN, the median seed-adjusted z-score was 0.589 (inactive).
For GGAGAGAGCGUGUCCUACATT against SIRPA, the median seed-adjusted z-score was -0.153 (inactive).
With GACCCACAAAUAUACCAUUTT against SMAP1 the median seed-adjusted z-score was -0.201 (inactive).
For GGUCAUGAUUGCUAUCCUUTT against TAAR9, the median seed-adjusted z-score was -1.07 (active).
For CGGCUACGACGAUUACGAATT against MYO15A, the median seed-adjusted z-score was 0.0508 (inactive).
In the case of GCCUUCGAGUUCCUUGUUUTT against COX6B2, the median seed-adjusted z-score is reported as -0.544 (inactive).
In the case of GACCUAUGCAGUUCGAAAATT against SFRS1, the median seed-adjusted z-score is reported as -1.66 (active).
In the case of CUAUUUUACCUUUACAAGATT against ALDH1A2, the median seed-adjusted z-score is reported as 0.564 (inactive).
With GAUGCAUCAUCUGAAUAAATT against CPA6 the median seed-adjusted z-score was 0.343 (inactive).
With CCAGUGUCAUAAACCUGUATT against NUDT4 the median seed-adjusted z-score was -0.0306 (inactive).
For GCUUCUUAGCUGAGGAAAATT against RDH11, the median seed-adjusted z-score was -0.241 (inactive).
With CCUUCACUAUUGCCCGCAATT against ABCD1 the median seed-adjusted z-score was 0 (inactive).
For CACUUUAGAUGAUAUCAGATT against PPP3CA, the median seed-adjusted z-score was 0.74 (inactive).
For GAGCAUUUGUGCGCAAGUUTT against NRP2, the median seed-adjusted z-score was 0.477 (inactive).
With GGGCUUUAAAUAUGAGAUUTT against GRID1 the median seed-adjusted z-score was 0.66 (inactive).
In the case of GGUAAACGAGAUCAACUUUTT against DVL3, the median seed-adjusted z-score is reported as -0.57 (inactive).
For CGUCAUCACCCUCAACUAUTT against NLGN3, the median seed-adjusted z-score was -0.0279 (inactive).
With GGACUAAACUACCUCCAAATT against KCNE3 the median seed-adjusted z-score was -1.33 (active).
With GGAGAUCGUUCUGCACAGATT against PAEP the median seed-adjusted z-score was -0.0632 (inactive).
With CAAUUCUUGUCAUUUGAAATT against SLC25A19 the median seed-adjusted z-score was -0.104 (inactive).
With GAGUCCUAUUACCAGCUCATT against SRM the median seed-adjusted z-score was 0 (inactive).
With GGACAAAACUCCUCUCUAUTT against MED27 the median seed-adjusted z-score was -1.62 (active).
For GGAUGGGAACAACCCUGCATT against HMGN4, the median seed-adjusted z-score was -0.0471 (inactive).
With GGAUGUUGUUUAUCGAGGATT against MED21 the median seed-adjusted z-score was -1.3 (active).
For GCAUAGAGGAGAUCUGUGATT against PROC, the median seed-adjusted z-score was -0.228 (inactive).
With AGAUAGAAAUUGACUUUGATT against BRD3 the median seed-adjusted z-score was 0.633 (inactive).
With GCAAGGAGUAUAACAUGUATT against SKAP1 the median seed-adjusted z-score was -0.00637 (inactive).
For AGUCUGUCCGAGUACUUCATT against LFNG, the median seed-adjusted z-score was -0.13 (inactive).
For GAGUCUGUGGUGUACCUAATT against SALL4, the median seed-adjusted z-score was -0.344 (inactive).
For GGAUGCACCACAUCUAGUATT against RPS6KA3, the median seed-adjusted z-score was -0.0233 (inactive).
For ACAUUUAGGUUGUAAACCATT against PLA2G12A, the median seed-adjusted z-score was 0.139 (inactive).
With CCAUUAAGAAUGCUAAUAUTT against ABCB10 the median seed-adjusted z-score was -0.1 (inactive).
With CAGUGUCCCUAUGAAGGGATT against SRMS the median seed-adjusted z-score was -1.58 (active).
For CACUCAGACGGGACGUUCATT against SCT, the median seed-adjusted z-score was -0.454 (inactive).
For GCUUUGAGAUUUUCGAGGATT against MYO1B, the median seed-adjusted z-score was 0.903 (inactive).
In the case of GAAUAUAACCUGCCGCUUUTT against CD44, the median seed-adjusted z-score is reported as 0 (inactive).
In the case of UGGUCAACUAGAAUACAUATT against RGPD5, the median seed-adjusted z-score is reported as -0.0931 (inactive).
